16 sequences from the supplement of paper PMC7726561 can be followed below.

In all, about 1,100 sequences were measured (“thermal melting temperature (Tm) of peptide-HLA complex”: median about 58, lowest 2% from about 42 on). Only a selection was taken, and the lowest values are over-represented in it overall.
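Further: lysates heated 10 min at 37–73 °C, complexes pulled down with pan-HLA I antibody, peptide signal by DIA-MS relative to 37 °C, Tm where half the complex is unfolded.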

This assay has as its target HLA-A*02:01. The assay is described as follows: thermal melting temperature (Tm) of peptide-HLA complex; higher = more thermostable pHLA complex. As to conditions: C1R-A*02:01.
With KLDQVIIHV, the thermal melting temperature is 60.5 °C.
As to VLGPKIEAV, the thermal melting temperature came out at 55.5 °C.
As for RQIEYYFSV, the figure is 61.3 °C; as for FILDFYEKV, 41.8 °C.
Sequence VTTDIQVKV yielded a thermal melting temperature of 47.3 °C.
The sequence ALMPVLNQV registered a thermal melting temperature of 58.7 °C.
LLDPNVKSIFV had a thermal melting temperature of 62.2 °C.
Under GLDPQGDRSFL stands 57 °C; under LLPSEGIVHL, 41.3 °C; under ALLKIEGVYA, 59.4 °C.
As for QLQGYLRSV, the figure is 57.7 °C; as for LMGPVVHEV, 46.4 °C.
With ALLDGRLQV, the thermal melting temperature is 60.7 °C.
As for VLQGKLAEV, the figure is 53.5 °C; as for FMQHDVQEL, 41.6 °C.
FLLLPGPSAA showed a thermal melting temperature of 47 °C.
